# Hits are enriched below; roughly 9.2% of the tested compounds scored in any of these assays.
# ELG1 genotoxic – inducers of genotoxicity in HEK293T ELG1-luciferase cells. HEK293T ELG1-luciferase reporter, luminescence, 16 h. Potency, µM (series often up to 46 µM), for inactives: at the top dose activity change, positive = activation, usual class: activators. actives 1.3% (n = 330,000). AID 504466; further: % of control where 0% means no effect; nearly all actives have a fitted effect of over 60% in size
#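 Screening used a luciferase reporter fused to human ELG1 in HEK293T cells. Luminescence was read on a CCD plate imager after 16 hr exposure and 30 min ONE-Glo incubation.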
# SMN2 splice up – SMN2 splice variant enhancement. AID 1458. actives 2.8% (n = 210,000). HEK293 SMN2-luciferase splicing reporter, luminescence, 30-36 h. Potency, µM (highest dose often 46.1 µM), for the others: at the top dose activity change, positive = activation, actives largely listed as activators; further: % of control where 0% means no effect; nearly all actives have a fitted effect of over 55% in size
#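 qHTS luciferase splicing reporter: luminescence rises when SMN2 exon 7 is included in transfected HEK293 cells. Compound exposure lasted 30-36 h at 37C, with 4.5 mM final sodium butyrate as control, followed by a ONE-Glo read.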
# NPC1 prom act – activates the NPC1 promoter | Huh7 NPC1 promoter luciferase reporter, 24 h | Potency, µM (top dose mostly 9.22 µM), for inactives: at the top dose activation, hits mostly activators | actives 2.4% (n = 320,000); further: % of control where 0% means no effect; nearly all actives have a fitted effect of over 60% in size
#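 Cells: Huh7 expressing luciferase under the NPC1 promoter, 1500/well. Seeded 2 h, compound added, incubated 24 h at 37 °C. Luciferase reagent, 10 min ambient, then luminescence.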
# FLuc counter – inhibits or activates purified firefly luciferase, miR-21 counter-screen; actives 6.9% (n = 360,000); purified FLuc, Km substrates, luminescence inhibition; P08659; Potency, µM (top dose mostly 57.5 µM), inactives show top-dose activity change, negative = inhibition, most hits filed as inhibitors; AID 588342;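 further: plate controls were vehicle for no effect and reference inhibitor for full effect; nearly all actives have a fitted effect of over 55% in size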
# Target sequence (P08659 whole entry, looked up): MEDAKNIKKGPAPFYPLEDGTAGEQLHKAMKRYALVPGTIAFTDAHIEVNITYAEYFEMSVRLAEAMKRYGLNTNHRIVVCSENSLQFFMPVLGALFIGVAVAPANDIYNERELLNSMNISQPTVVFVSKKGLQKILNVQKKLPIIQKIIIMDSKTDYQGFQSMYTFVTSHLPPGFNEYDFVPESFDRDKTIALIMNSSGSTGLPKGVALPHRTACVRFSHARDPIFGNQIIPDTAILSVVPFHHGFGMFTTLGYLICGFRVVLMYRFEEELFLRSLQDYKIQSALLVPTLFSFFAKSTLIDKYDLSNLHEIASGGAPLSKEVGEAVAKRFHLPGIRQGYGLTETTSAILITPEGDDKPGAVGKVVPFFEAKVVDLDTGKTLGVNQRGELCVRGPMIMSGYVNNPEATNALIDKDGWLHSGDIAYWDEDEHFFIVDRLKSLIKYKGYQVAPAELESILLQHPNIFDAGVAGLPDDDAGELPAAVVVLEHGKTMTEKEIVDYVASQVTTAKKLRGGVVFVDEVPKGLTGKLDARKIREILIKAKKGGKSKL
#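 Purified P. pyralis luciferase (10nM final) with 10uM D-luciferin and 10uM ATP (Km levels) in 50mM Tris acetate pH 7.5, 10mM Mg acetate, 0.01% Tween-20, 0.05% BSA; qHTS 6-point titration, ~60 µM downward; luminescence read.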
# Rab9 prom act – activators of Rab9 promoter. Huh7 Rab9 promoter-luciferase reporter, luminescence, 24 h. Potency, µM (titrated, usually from 9.22 µM), for the others: at the highest dose activation, negative = inhibition, hits mostly activators. actives 2.8% (n = 320,000); further: % of control where 0% means no effect; nearly all actives have a fitted effect of over 60% in size
#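 Rab9 promoter-driven luciferase in stably transfected Huh7 cells; 1500 cells/well rested 2 h, exposed to compound in DMSO for 24 h at 37 °C, 5% CO2. Luminescence read 10 min after adding luciferase reagent at ambient temperature.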
# ELG1 DNA repair – blocks ELG1-dependent DNA repair in HEK293T cells; HEK293T ELG1-luciferase reporter, luminescence, 16 h; DNA damage induced by 5-fluorouridine; Potency, µM (titrated, usually from 46.1 µM), for inactives: top-dose activity change, negative = inhibition, hits mostly inhibitors; actives 2.3% (n = 330,000); further: on the % scale 0 is the no-effect control and ±100 the full control effect; nearly all actives have a fitted effect of over 55% in size
#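 Overnight (16 hr) co-exposure of 2,000 cells/well to 5-fluorouridine and compound at 37 °C preceded detection. Luciferase was quantified via ONE-Glo luminescence; loss of signal denotes inhibition.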
# * = called active by the depositor; ? = inconclusive; . = no result shown; [ ] = dose if it differs, or a comment. The call rests on the fitted dose curve; in most records, active means well fitted curve in the direction sought with a large enough effect; inconclusive means small, poorly fitted or top-dose-only effect, or another doubt; inactive means no such curve, though single readings can be large; an effect the other way counts as inactive or inconclusive. Potency means the concentration at half of the fitted maximal effect.
SMILES,ELG1 genotoxic,SMN2 splice up,NPC1 prom act,FLuc counter,Rab9 prom act,ELG1 DNA repair
C=CCn1c(SCC(=O)Nc2sccc2C(N)=O)nc2sc(CC)cc2c1=O,-5.7%,.,-6.3%,?,-14.6%,?
O=C(Nc1ccc(Cl)cc1)c1cc2c(Cl)nc3ccccc3c2s1,.,-1.7%,.,-3.4%,.,.
COc1ccc(-c2noc(=O)n2CC(=O)N2CCC(Cc3ccccc3)CC2)cc1,-6.6%,.,-2.9%,0.9%,-6.5%,0.0%
COc1ccc(C(=O)N2CCC3(CCCN(C(=O)Nc4cccc(C#N)c4)C3)CC2)cc1,.,-2.3%,.,.,.,.
COCCNC(=O)c1ccc2ccccc2n1,-0.4%,4.2%,13.8%,-5.8%,14.9%,5.5%
O=C(NCCCN1CCOCC1)c1cc(-c2ccc(Br)cc2)on1,-0.5%,-20.3%,-0.7%,?,-12.1%,?
O=C(/C=C/c1ccc(Cl)cc1Cl)NC(=S)Nc1ccc(CN2CCOCC2)cc1,-1.2%,-23.5%,-0.8%,-2.5%,7.1%,-6.1%
O=C(N/N=C/c1c(Cl)cccc1Cl)c1ccccc1F,-1.2%,26.4%,9.8%,-18.7%,5.9%,?
COCCn1c(SCC(=O)/C=C2\N(C)c3ccccc3C2(C)C)nnc1-c1ccncc1,-16.9%,-48.1%,-1.2%,-2.1%,-10.7%,20.6µM*
Fc1cccc(Nc2ncnc3c2cnn3-c2ccccc2)c1,?,.,?,16.9µM*,?,?
CC(NC(=O)C(=O)c1cn(CC(=O)N2CCOCC2)c2ccccc12)c1ccccc1 (configuration not stated),2.0%,.,-3.5%,-5.7%,-1.1%,12.2%
O=C(Nc1cccc(Cl)c1)Nc1ccccc1C(=O)O,?,.,0.562µM*,0.849µM*,0.126µM*,?
Cc1ccc(Cn2nnc3c(=O)[nH]c(C4CCN(S(=O)(=O)c5ccc(S(=O)(=O)NC6CC6)cc5)CC4)nc32)cc1,-6.2%,.,-6.2%,-1.0%,0.0%,?
O=[N+]([O-])c1cccc(S(=O)(=O)NCc2ccncc2)c1,-3.2%,.,-16.3%,0.5%,-20.5%,?
CCOc1ccc(N(C)S(=O)(=O)c2ccc(C)c(C(=O)OCC(=O)c3c[nH]c4ccccc34)c2)cc1,-12.0%,-12.4%,-1.7%,?,-3.6%,?
CCOC(=O)c1nn(-c2ccc(C)cc2)c(=O)cc1OCC(=O)Nc1ccc(OC)cc1,3.9%,.,-0.3%,-0.4%,1.8%,17.6%
COc1ccc(N/C=C/C(=O)c2ccc3c(c2)OCO3)cc1OC,?,17.3%,28.0%,2.69µM*,?,?
COc1ccc(N=Cc2cccc(C)c2O)cc1Cl,1.9%,6.8%,-3.7%,26.9µM*,10.2%,9.3%
O=C(Nc1cccc(/C=C/c2ccccn2)c1)c1cc(Cl)ccn1,?,.,?,19µM*,2.82µM*,?
Cc1ccc(NC(=O)COc2ccccc2[N+](=O)[O-])nc1,0.3%,2.82µM*,3.16µM*,2.13µM*,0.794µM*,?
O=C(COC(=O)Cc1cccc(F)c1)NC(=O)NC1CCCCC1,0.5%,.,1.2%,2.7%,0.1%,23.7%
C/C(=N/NC(=O)c1cccs1)c1cccc(N)c1,?,.,?,19µM*,?,?
Nc1ccc(N=Nc2ccc(N)cc2)cc1,?,14.1µM*,?,7.57µM*,?,?
CNc1sc(C(=O)c2ccc(F)cc2)c(N)c1-c1nc2ccccc2s1,?,-12.7%,16.7%,?,-5.4%,?
Cc1ccc(S(=O)(=O)c2cn(CC(=O)Nc3ccc4c(c3)OCO4)c3ccccc3c2=O)cc1,.,12.5%,.,5.5%,.,.
SMILES,ELG1 genotoxic,SMN2 splice up,NPC1 prom act,FLuc counter,Rab9 prom act,ELG1 DNA repair
Cc1ccsc1/C=N\NC(=O)c1n[nH]c2c1CCC2,?,1.58µM*,1µM*,2.13µM*,0.631µM*,?
COc1ccc(NC(=O)CSc2nc(N)c3cc4c(nc3n2)CCCC4)cc1,13.4%,22.4µM*,18.9%,1.51µM*,?,14.7%
CCCCOC(=O)Oc1ccc2c(=O)c(Oc3cc(C)cc(C)c3)coc2c1,-3.0%,-7.3%,-3.3%,-6.6%,-1.9%,14.0%
CC(=O)N/C(N)=N/c1nc(=O)c2ccccc2s1,18.3µM*,.,?,13.5µM*,2.51µM*,?
Cc1cc(C)cc(NC(=O)C2CCCN(S(=O)(=O)c3cccc4nsnc34)C2)c1 (configuration not stated),.,2.8%,.,-1.6%,.,.
CCC(C(=O)Nc1cccc(S(=O)(=O)N(C)c2ccccc2)c1)c1ccccc1 (configuration not stated),-4.8%,.,-2.0%,0.5%,-2.6%,?
O=C(NC(=S)Nc1ccc(Cl)cn1)c1cccs1,?,12.6µM*,?,3.01µM*,5.62µM*,?
O=C(CSc1nnc(-c2cccs2)o1)Nc1cccc(S(=O)(=O)N2CCCCC2)c1,4.1%,2.9%[1.84 µM],-0.8%,-1.7%,-5.1%,?
O=C(NC1=NCCS1)Nc1ccccc1,?,10µM*,1.41µM*,9.53µM*,1.41µM*,?
CCCNS(=O)(=O)c1ccc(CCC(=O)Nc2cc(Cl)ccc2Oc2ccccc2)cc1,-9.1%,-62.2%,-1.7%,3.0%,-3.8%,23.1µM*
Clc1cccc(Cl)c1/C=C/c1ccn[nH]1,11.2%,.,-20.9%,16.9µM*,8.2%,-8.8%
O=C(CCSc1nnc(-c2ccccc2)o1)N1CCOCC1,2.7%,?,10.5%,?,3.1%,?
CC(C)(C)c1ccc(-c2n[nH]c(=S)n2/N=C/c2ccncc2)cc1,2.0%,19.1%,11.9%,10.7µM*,25.2%,-0.5%
Cc1cc(C)n(C(C)CC(=O)NCc2ccc(Cl)cc2)n1 (configuration not stated),.,.,.,0.0%,.,.
COc1cccc(NC(=O)Nc2ccc(C(C)(C)C)cc2)c1,-9.1%,11.2µM*,?,3.01µM*,?,?
CC(=O)c1ccc(S(=O)(=O)N(C)CC(=O)Nc2ccc(C)cc2)cc1,0.4%,.,1.0%,2.3%,-5.3%,15.1%
COC(=O)[C@]1(C)N[C@H](c2ccc(-c3ccc(F)cc3)cc2)[C@@H]2C(=O)N(C)C(=O)[C@@H]21,0.2%,.,-0.8%,-15.0%,-4.8%,1.1%
Cc1ccc(O)c(Nc2ncnc3ccc([N+](=O)[O-])cc23)c1,-20.3%,.,19.7%,0.7%,4.5%,13µM*
Cc1cc(C(C)(C)C)c(OC(=O)[C@@H]2OC(c3ccccc3)=C[C@H]2c2ccccc2)c(C(C)(C)C)c1,-2.0%,.,-3.1%,2.8%,0.2%,-0.9%
O=C1c2ccccc2C(=O)c2[nH]c(=O)[nH]c21,-19.0%,.,-17.0%,-0.2%,-34.0%,7.3µM*
O=C(Cc1cccs1)NCc1cccc(CNC(=O)Cc2cccs2)c1,-0.5%,12.1%,-1.9%,-3.3%,0.2%,-2.1%
N/C(=N\OC(=O)CC1CCCCC1)c1ccncc1,8.4%,.,0.1%,19µM*,0.6%,?
O=C(CCOc1ccccc1)Nc1ccc(S(=O)(=O)Nc2ncccn2)cc1,1.6%,.,0.6%,.,-0.5%,14.6%
